Laboratory results published in PubChem BioAssay (NCI).
About 83,000 compounds went through this panel and 20% of them were active in at least one assay; those are over-represented in the sample as a whole.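 Interpretation: 100, growth as untreated; towards 0, rising growth inhibition; 0, no net growth; 0 to -100, cell death. Compounds scoring below 10 were considered active.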 Unmarked numbers belong to inactive results. Calls of active or inactive are those of the source.

Assays:
Assay in all cases: NCI-60 one-dose screen, 48 h (100 = growth as untreated, 0 = no growth, -100 = all killed)
Conditions in all cases: 10 µM unless noted
T-47D breast = tested on: T-47D breast
BT-549 breast = tested on: BT-549 breast
MDA-MB-435 melanoma = tested on: MDA-MB-435 melanoma
SW-620 colon = tested on: SW-620 colon
MCF7 breast = tested on: MCF7 breast
HCT-116 colon = tested on: HCT-116 colon
HCC-2998 colon = tested on: HCC-2998 colon
KM12 colon = tested on: KM12 colon

SMILES	growth (T-47D breast)	growth (BT-549 breast)	growth (MDA-MB-435 melanoma)	growth (SW-620 colon)	growth (MCF7 breast)	growth (HCT-116 colon)	growth (HCC-2998 colon)	growth (KM12 colon)
CCCCCCCCCCCCCCCCCC1=NCCN1CCNC(C)=O	85.8%	99.1%	103%	107%	79.2%	69.1%	92.3%	73.4%
COc1cc(OC)cc(-c2ccc(-c3ccc(C(=N)N)cc3)s2)c1	-53.6% (active)	-72.4% (active)	-97.5% (active)	-73.7% (active)	-75.2% (active)	-93.3% (active)	-76.5% (active)	-84.9% (active)
CCCCCCCCCCCCCCCCCCOP(=O)(O)O	106%	114%	101%	91.3%	101%	106%	108%	110%
CC1=NN(c2cccc(Cl)c2)C(=O)/C1=C\c1cn(-c2nc(N3CCOCC3)nc(N3CCOCC3)n2)c2ccccc12	99.8%	103%	100%	110%	98.9%	94.9%	104%	107%
Cc1nn(-c2ccccc2)c(N)c1N=C1NC(=O)/C(=C/c2ccc(Cl)cc2)S1	74.4%	75.8%	66.9%	82.2%	70.9%	83.6%	121%	78.3%
CCCCCCCCc1ccc(CCC(N)(CO)CO)cc1	34%	73.5%	-43.6% (active)	-83.8% (active)	-69% (active)	-69.8% (active)	-85.6% (active)	-66.5% (active)
O=C(O)CC1Cc2ccccc2C1C(=O)O (centres undefined)	101%	89.7%	108%	98.4%	105%	93.5%	104%	96.7%
CC(=O)OC1CC2C3CCC4C[C@@H](NC(=O)C=C(C)C)CC[C@]4(C)C3CC[C@]2(C)[C@H]1C(C)N(C)C (some centres undefined)	-22.3% (active)	22.5%	-45.4% (active)	-72.5% (active)	1.95% (active)	-70.4% (active)	-51.9% (active)	1.6% (active)
N#CCc1ncc(-c2ccc(C(F)(F)F)cc2)c(NC2CCCCCC2)n1	20.7% [100 µM]	9.45% [100 µM] (active)	0.369% [100 µM] (active)	19% [100 µM]	18.4% [100 µM]	8.09% [100 µM] (active)	38.1% [100 µM]	8.14% [100 µM] (active)
CCCCCCCCCCCCc1ccc([N+](CC)(CC)CC)cc1	18.6%	30.2%	13.9%	58.8%	27.9%	41.8%	36.7%	25.6%
Oc1ccc(CN(Cc2ccc(C(F)(F)F)cc2)Cc2ccc(O)c3ncccc23)c2cccnc12	20.2%	32.9%	31.4%	18.1%	13.7%	18%	34.1%	18.8%
COc1cc2ncnc(-n3ncc4cc(NC(=O)Nc5ccc(Cl)c(C)c5)ccc43)c2cc1OC	72%	89.7%	93.8%	120%	72.7%	81.5%	100%	25.8%
O=C(Nn1cnc2ccccc21)N1CCCC1	106%	96.5%	104%	109%	108%	85.1%	83.7%	116%
O=C(O)/C(Br)=C/c1c[nH]c2ccc(Br)cc12	184%	121%	117%	110%	137%	98.2%	94.2%	103%
CC(=O)N1N=C(c2ccc(Cl)cc2)CC1c1cn(-c2ccccc2)nc1-c1ccc([N+](=O)[O-])cc1 (centres undefined)	86.9%	89.7%	98.1%	99%	95.9%	97.1%	231%	101%
O=C(Cc1ccccc1[N+](=O)[O-])c1ccc2c(c1)OCO2	94.4%	92.1%	102%	99%	96.5%	103%	116%	107%
COc1ccc(/C=C(/C(=O)N2CCN(c3ccc(C)cc3)CC2)c2cc(OC)c(OC)c(OC)c2)cc1N	97.2%	16.6%	-43.8% (active)	27.1%	12%	3.55% (active)	31.8%	3.83% (active)
COc1ccc2c(c1)/C(=C1/S/C(=N/c3nnc(C)s3)NC1=O)C(=O)N2Cc1ccc(Br)cc1	22%	42.9%	39.3%	44.5%	35.1%	19.7%	46.1%	27.7%
COc1ccc(-c2cc(C#N)c(NNC(C)=O)[nH]2)cc1	165%	119%	107%	115%	110%	92%	105%	107%
O=C1C(Cl)=C(SC2=NCCN2)C(=O)c2ccccc21	49.7%	90.3%	62.7%	95.6%	61.1%	65%	106%	75.5%
CCCCCCCCCCCCCCCCCC(=O)Nc1ccc(O)cc1	93.6%	62.8%	107%	98.6%	98.9%	106%	120%	100%
O=C(CCl)c1ccc2c(c1)CCCC2	87.9%	83.5%	111%	82.6%	86.5%	84.2%	111%	107%
CCCCCCCCCCCCCCCCCC1=NCCN1CS(=O)(=O)O	57.4%	93.5%	-19.9% (active)	4.2% (active)	30.3%	44.2%	101%	16.4%
Cc1ccc(NC(=O)CCl)cc1Cl	90.2%	76.7%	90.9%	95.5%	87.5%	106%	115%	111%
CCCCCN1CCN(C(CC(=O)c2ccccc2)C(=O)c2ccccc2)CC1 (centres undefined)	101%	96.2%	95.5%	-100% (active)	89.6%	77.4%	106%	102%
Nc1ccc(S(=O)(=O)c2ccc(NO)cc2)cc1	96.9%	80%	97.3%	104%	95.1%	98.9%	92.6%	116%
COc1ccc(CN2C(=O)/C(=C\C(=O)c3ccc(OCCN4CCCC4)cc3)c3ccccc32)cc1	57.8%	92.5%	90.2%	3.07% (active)	32.4%	18.5%	101%	85.4%
CN(C)CCOC(=O)C(C)(C)C	103%	112%	104%	91.6%	99.3%	103%	110%	106%
